Structures are written as SMILES. Inconclusive results are not listed. More than one record can exist for a structure, and the calls need not agree. The source made the active and inactive calls. How the source made its calls: active means hit-call score of the fitted dose curve at least 0.9, where 1 is the maximum; inconclusive means response in the unintended direction; inactive means score below 0.9.

Chain of human Matrix Metalloproteinase-9 (MMP9), MMP9 (gene 4318) (P14780 whole entry, looked up): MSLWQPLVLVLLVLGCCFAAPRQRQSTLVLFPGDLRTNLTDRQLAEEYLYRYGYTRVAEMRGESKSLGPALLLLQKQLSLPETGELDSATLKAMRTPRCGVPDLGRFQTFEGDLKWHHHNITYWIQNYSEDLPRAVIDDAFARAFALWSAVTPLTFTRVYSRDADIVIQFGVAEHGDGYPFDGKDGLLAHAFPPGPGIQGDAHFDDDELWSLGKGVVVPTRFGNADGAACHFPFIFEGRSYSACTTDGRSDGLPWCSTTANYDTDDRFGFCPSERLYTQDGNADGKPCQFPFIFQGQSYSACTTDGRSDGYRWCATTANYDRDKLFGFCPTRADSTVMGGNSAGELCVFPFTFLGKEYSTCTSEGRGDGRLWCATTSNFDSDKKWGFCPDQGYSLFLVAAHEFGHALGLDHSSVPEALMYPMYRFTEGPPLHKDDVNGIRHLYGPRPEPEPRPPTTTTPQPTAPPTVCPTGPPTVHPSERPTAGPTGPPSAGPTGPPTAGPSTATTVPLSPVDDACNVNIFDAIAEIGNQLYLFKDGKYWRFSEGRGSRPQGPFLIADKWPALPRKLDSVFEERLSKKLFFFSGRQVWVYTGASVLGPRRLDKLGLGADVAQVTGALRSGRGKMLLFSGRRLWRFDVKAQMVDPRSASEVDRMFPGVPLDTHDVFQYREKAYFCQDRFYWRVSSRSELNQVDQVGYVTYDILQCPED

The target of the test is human Matrix Metalloproteinase-9 (MMP9), MMP9 (gene 4318) (UniProt P14780). Description: NVS_ENZ_hMMP9: NovaScreen (NVS) Enzymatic Assay for human Matrix Metalloproteinase-9 (MMP9) (AID 2283190).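 Further: active means inhibition seen as loss of fluorescence signal versus DMSO.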 How it is done:
NVS_ENZ_hMMP9 is a biochemical, single-readout assay that uses extracted gene-proteins in a cell-free assay. Measurements were taken 1 hour after chemical dosing in a 96-well plate.NVS_ENZ_hMMP9 is one of one assay component(s) measured or calculated from the NVS_ENZ_hMMP9 assay. It is designed to make measurements of enzyme activity, a form of enzyme reporter, as detected with fluorescence intensity signals by Fluorescence technology.Data from the assay component NVS_ENZ_hMMP9 was analyzed into 1 assay endpoint. This assay endpoint, NVS_ENZ_hMMP9, was analyzed in the positive analysis fitting direction relative to DMSO as the negative control and baseline of activity. Using a type of enzyme reporter, loss-of-signal activity can be used to understand changes in the enzymatic activity as they relate to the gene MMP9. Furthermore, this assay endpoint can be referred to as a primary readout, because this assay has produced multiple assay endpoints where this one serves a enzymatic activity function. To generalize the intended target to other relatable targets, this assay endpoint is annotated to the protease intended target family, where the subfamily is matrix metalloproteinase.
Binding assays used specific radioligands (tritiated, iodinated) with non-radioactive competitive displacement ligands in agonist or antagonist protocols (as indicated) and various reference compounds and inhibitors to titrate specific binding to receptors and transporters. Most enzyme assays (CYPs, kinases, phosphatases, proteases, HDACs) used recombinant protein and specific substrates (fluorescence mostly, some colorimetric and radioactive) and inhibitors, followed by a biochemical separation of substrate and product. All assays for the biochemical HTS were initially run in duplicate at a single concentration (10 uM for CYP450 assays and 25 uM for all others). […] Each assay was run with positive and negative controls, and concurrent controls on every plate. The follow-up (secondary) screen tested active chemical-pairs in concentration series, as well as a few additional assays not tested in the primary screen, some selected negative inactives, and several cases re-run in the concentration series for confirmatory purposes.
For `NC(=S)Nc1ccccc1`, the concentration at half-maximal activity (AC50) was 29.4 µM (active). Still for that read-out and setting: the result for `O=C(OC1CCCCC1)c1ccccc1C(=O)OC1CCCCC1` reads 1.86 µM (active); that for `CN(C)P(=O)(N(C)C)N(C)C`, 6.94 µM (active). For `Clc1ccc(C2(Cn3cncn3)CC(Br)CO2)c(Cl)c1` (stereo unspecified), the call was inactive. Consider `CCN1CCC2(CC1)COc1cc3c(cc12)N(C(=O)c1ccc(-c2ccc(-c4nnc(C)o4)cc2C)cc1)CC3`, for which the AC50 was 4.37 µM (active). With `Nc1ccc(-c2ccc(N)c(Cl)c2)cc1Cl`, the AC50 was 0.597 µM (active).

With `ClC1=C(Cl)[C@]2(Cl)[C@H]3[C@H]([C@H]4C=C[C@H]3C4)[C@@]1(Cl)C2(Cl)Cl`, the concentration at half-maximal activity (AC50) is 102 µM (active).

In the case of `CCOC(=O)/C=C(C)/C=C/C[C@@H](C)CCCC(C)C`, the outcome was inactive.

`Nc1cccc(Cl)c1`: the AC50 is 0.226 µM (active). For `COc1cc(-c2ccc(N)c(OC)c2)ccc1N`, the outcome was inactive and the AC50 is 15.7 µM (active).

In general, AC50 refers to the concentration giving half of the maximal activity seen.

The record behind these values is PubChem BioAssay (EPA / NIEHS).
